This passage reports Potency results from PubChem BioAssay (NCATS).

Each structure is given as a SMILES string. Results filed as inconclusive are left out. Entries that show only a call come without a potency. Active and inactive are the calls of the source. Calls follow the shape of the dose curve; as a rule, active = well fitted inhibition curve with a large enough effect; inconclusive = small, poorly fitted or top-dose-only effect; inactive = flat fitted curve, though single readings scatter.
Potency is read from the fitted curve at half-maximal effect.

Chain of Ubiquitin carboxyl-terminal hydrolase 1 (Homo sapiens) (O94782 whole entry, looked up): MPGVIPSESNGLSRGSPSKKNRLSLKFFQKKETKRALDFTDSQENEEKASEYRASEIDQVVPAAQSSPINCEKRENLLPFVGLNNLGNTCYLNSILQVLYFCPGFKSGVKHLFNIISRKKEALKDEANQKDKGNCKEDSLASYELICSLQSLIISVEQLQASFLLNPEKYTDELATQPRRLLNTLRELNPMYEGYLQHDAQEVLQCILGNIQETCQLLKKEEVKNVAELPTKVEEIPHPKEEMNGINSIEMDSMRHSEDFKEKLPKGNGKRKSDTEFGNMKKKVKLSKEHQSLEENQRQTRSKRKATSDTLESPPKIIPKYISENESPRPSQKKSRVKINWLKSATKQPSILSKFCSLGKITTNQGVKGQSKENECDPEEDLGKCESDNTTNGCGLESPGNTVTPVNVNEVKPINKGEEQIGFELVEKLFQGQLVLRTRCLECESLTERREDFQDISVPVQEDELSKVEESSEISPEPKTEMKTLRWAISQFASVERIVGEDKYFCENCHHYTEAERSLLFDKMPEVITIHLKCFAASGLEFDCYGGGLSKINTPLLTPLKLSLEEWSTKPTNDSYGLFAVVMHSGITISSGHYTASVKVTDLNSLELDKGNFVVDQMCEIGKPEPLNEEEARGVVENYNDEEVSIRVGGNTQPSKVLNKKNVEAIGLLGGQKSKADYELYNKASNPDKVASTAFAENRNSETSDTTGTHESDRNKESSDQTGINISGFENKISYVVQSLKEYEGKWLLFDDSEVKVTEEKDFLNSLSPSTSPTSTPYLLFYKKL

The assay concerns the target Ubiquitin carboxyl-terminal hydrolase 1 (Homo sapiens) (UniProt O94782). The experiment in a line: Inhibitors of USP1/UAF1: Pilot qHTS (AID 504865). Also: nearly all actives have a fitted effect of over 35% in size. As to conditions: purified USP1/UAF1, Ub-rhodamine cleavage fluorescence; series mostly up to 54.9 µM. An excerpt: Deubiquitinating enzymes (DUBs) are a class of enzymes that can cleave isopeptide bond formed between the C-terminal carboxylate of ubiquitin and a lysine side-chain amino group on the target protein. Among them, ubiquitin specific proteases (USPs) constitute the largest DUB family. Human USPs are emerging as promising targets for pharmacological intervention because of their connection to a number of human diseases, including prostate, colon and breast cancer (1, 2), pediatric acute lymphoblastic leukemia (3), and familial cylindromatosis (4). The advantage of inhibiting USPs lies in the potential specificity of therapeutic intervention that can lead to better efficacy and reduce nonspecific side effects.
In a collaboration between the University of Delaware and the NIH Chemical Genomics Center, a high-throughput screen assay was developed to screen for USP1/UAF1 inhibitors. This miniaturized assay has a fluorescent read-out and is used to screen the NIH Molecular Libraries Small Molecule Repository (MLSMR) in order to identify a small molecule that inhibits USP1.
NIH Chemical Genomics Center [NCGC]
NIH Molecular Libraries Probe Centers Network [MLPCN]
Assay Submitter (PI): Zhihao Zhuang, University of Delaware
1. Priolo, C., et al. (2006) The isopeptidase USP2a protects human prostate cancer from apoptosis. Cancer Res 66, 8625-8632
2. Popov, N., et al. (2007) The ubiquitin-specific protease USP28 is required for MYC stability. Nat Cell Biol 9, 765-774
3. De Pitta, C., et al. (2005) A leukemia-enriched cDNA microarray platform identifies new transcripts with relevance to the biology of pediatric acute lymphoblastic leukemia. Haematologica 90, 890-898
4. Kovalenko, A., et al. (2003) The tumour suppressor CYLD negatively regulates NF-kappaB signalling by deubiquitination. Nature 424, 801-805
3 microliters of reagents (buffer in columns 3 and 4 as negative control and 1nM USP1/UAF1 complex in columns 1, 2, and 5-48) are dispensed into Greiner black solid bottom 1536-well assay plates. Compounds are then transferred via Kalypsys pin tool equipped with 1536-pin array (10nl slotted pins, V&P Scientific, San Diego, CA). Following an incubation step of 15 min at room temperature, 1ul of Ub-Rho substrate (150nM final concentration) is added to initiate the reaction. The plates are immediately centrifuged at 1000 rpm for 15 seconds, and subsequently transferred to a ViewLux high-throughput CCD imager (PerkinElmer) wherein kinetic measurements of fluorescence are acquired using 480 nm excitation/540 nm emission filter set (6 reads every 60 seconds, see Table 1). All reagents are diluted in an assay buffer consisting of 50mM HEPES (pH 7.8), 0.5mM EDTA, 0.1 mg/ml BSA, 1mM TCEP, and 0.01% Tween-20.
Regarding `CC(=O)NCCNc1nc(-c2ccccc2C(F)(F)F)nc2ccccc12`, the Potency entry is “inactive”.
On to `Cc1nc2cnc(Nc3ccccc3)nc2n(C2CC2)c1=O`, for which the Potency result was “inactive”.
The same measure for `CCNc1ncc2ncc(=O)n(CCOC)c2n1`: “inactive”; for `c1cncc(CNc2ncnc3ccc(-c4ccoc4)cc23)c1`: “inactive”.
The same measure for `CN=C(N)NCCCC(N)C(=O)O` (stereo not given): “inactive”.
On to `COc1ccc(-n2c(=O)c(-c3cccs3)nc3cncnc32)cc1`, for which the Potency entry was “inactive”.
To `COCCn1c(=O)c(C)nc2cnc(N(C)C)nc21` belongs “inactive”; to `COc1cccc(Cn2c(=O)c(-c3cc(F)cc(F)c3)nc3cnc(N(C)C)nc32)c1`, “inactive”.
The same measure for `CN1CCN(c2ncc3nc(CCc4ccccc4)c(=O)n(C4CC4)c3n2)CC1`: “inactive”; for `Cc1ccccc1-c1cncnc1Nc1ccc(F)cc1`: “inactive”; for `Cn1c(=O)c(-c2cccs2)nc2cnc(OCc3ccccc3)nc21`: “inactive”.
The same measure for `C=C1CCC2[C@](C)(CO)C(O)CC[C@]2(C)C1C/C=C1/C(=O)OCC1O` (stereo not given in full): “inactive”.
For `CNc1cc(-c2ccccc2CN(C)C)ncn1`, the Potency entry is “inactive”.
The same measure for `Fc1ccc(Nc2ncncc2-c2ccoc2)cc1`: “inactive”; for `COc1ccccc1CNc1ccnc(-c2ccoc2)n1`: 50.1 µM (active).
For `COc1ncc2nc(-c3ccc(F)cc3)c(=O)n(-c3ccccc3)c2n1`, the Potency result is “inactive”.
The same measure for `CN1CCN(c2ncc3nc(-c4cccs4)c(=O)n(CCC#N)c3n2)CC1`: “inactive”.
To `COCCNc1nc(-c2ccccc2Cl)nc2ccccc12` belongs “inactive”; to `O=C(O)C1CCN(c2ncnc3ccc(-c4ccccc4C(F)(F)F)cc23)CC1`, “inactive”; to `COc1ccc(-n2c(=O)c(-c3ccccc3)nc3cnc(N4CCNCC4)nc32)cc1`, “inactive”.
For the molecule `Clc1ccccc1-c1nc(N2CCNCC2)c2ccccc2n1`, the Potency result is “inactive”.
For the molecule `Cc1ccccc1-c1cc(NCCN2CCOCC2)ncn1`, the Potency entry is “inactive”.
To `CN(Cc1ccco1)c1cc(-c2ccccc2Cl)ncn1` belongs “inactive”.
To `FC(F)(F)c1ccccc1-c1cc(N2CCNCC2)ncn1` belongs “inactive”; to `CN(C)c1ncc2ncc(=O)n(C3CC3)c2n1`, “inactive”; to `COc1cccc(-c2cncnc2NC2CCNCC2)c1`, “inactive”.
To `COCCn1c(=O)c(-c2cccc(C#N)c2)nc2cnc(OC)nc21` belongs “inactive”; to `Cc1ccccc1-c1cncnc1NCc1cccs1`, “inactive”.
For `Cc1noc(C)c1-c1ccc2ncnc(N3CCN(C)CC3)c2c1`, the Potency result was “inactive”.
Take `c1nc(NC2CCNCC2)c2cc(-c3ccc4c(c3)OCO4)ccc2n1`: the Potency entry was “inactive”.
The same measure for `CN(Cc1ccco1)c1ncnc2ccc(-c3cccc(C#N)c3)cc12`: “inactive”; for `c1ccc2c(N3CCNCC3)nc(-c3ccc4c(c3)OCO4)nc2c1`: “inactive”; for `COCCNc1nc(-c2ccccc2OC)nc2ccccc12`: “inactive”.
The same measure for `COc1cccc(Cn2c(=O)c(C)nc3cnc(OC)nc32)c1`: “inactive”; for `CNc1cc(-c2ccccc2C(F)(F)F)ncn1`: “inactive”.
To `Cc1noc(C)c1-c1cncnc1N(C)Cc1ccco1` belongs “inactive”.
On to `COc1cccc(-c2cc(NCc3cccs3)ncn2)c1`, for which the Potency result is “inactive”.
Turning to `Cc1noc(C)c1-c1nccc(NCc2cccnc2)n1`, the Potency result is “inactive”.
The same measure for `CCNc1ncc2nc(C)c(=O)n(Cc3ccc(F)cc3)c2n1`: “inactive”.
The same measure for `c1csc(CNc2ccnc(-c3ccoc3)n2)c1`: “inactive”.
